Reference: ChEMBL document CHEMBL1961873, “Compounds: GSK PKIS; Assays: Nanosyn kinase panel” (2012)

The compounds below were run against T1, Testis-specific serine/threonine-protein kinase 1 (Homo sapiens) (UniProt Q9BXA7). Details: at 0.1 µM.
T1 sequence (whole entry): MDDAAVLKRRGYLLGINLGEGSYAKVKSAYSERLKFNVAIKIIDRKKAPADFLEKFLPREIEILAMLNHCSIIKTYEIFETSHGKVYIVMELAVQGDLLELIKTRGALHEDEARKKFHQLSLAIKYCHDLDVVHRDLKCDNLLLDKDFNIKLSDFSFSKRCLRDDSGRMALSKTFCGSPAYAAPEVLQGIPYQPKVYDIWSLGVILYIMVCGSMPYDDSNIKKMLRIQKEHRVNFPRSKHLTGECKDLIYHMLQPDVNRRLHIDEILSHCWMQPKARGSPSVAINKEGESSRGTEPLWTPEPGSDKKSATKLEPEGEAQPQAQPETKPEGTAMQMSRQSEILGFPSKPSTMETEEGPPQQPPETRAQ

Structure (SMILES) | inhibition
COc1cc(/C=N/Nc2ncnc3[nH]ncc23)ccc1O | 4.57%
COc1cc(Nc2nccc(Nc3ccc4c(C)n[nH]c4c3)n2)cc(OC)c1OC | 1.79%
COc1cc2c(cc1Nc1nc(Nc3ccsc3C(N)=O)c3cc[nH]c3n1)N(C(=O)CN(C)C)CCC2(C)C | 94.6%
CCn1c(-c2nonc2N)nc2c(C#CC(C)(C)O)nc(OC[C@H](N)c3ccccc3)cc21 | 7.96%
COC(=O)Nc1nc2ccc(S(=O)(=O)c3ccc(NC(=O)Nc4cc(C(F)(F)F)ccc4F)cc3)cc2[nH]1 | 2.57%
N#Cc1c(NC(=O)c2ccc(F)cc2)sc2c1CCCC2 | 0.45%
CCn1c(-c2nonc2N)nc2c(C#CC(C)(C)O)ncc(OC3CCNCC3)c21 | 20.7%
CCn1c(-c2nonc2N)nc2cnc(Oc3cccc(NC(=O)c4ccc(N(C)C)cc4)c3)cc21 | 10.9%
Fc1cccc(COc2ccc(Nc3ncnc4sc(-c5ccco5)cc34)cc2Cl)c1 | 2.79%
O=S(=O)(CCNCc1ccc(-c2ccc3ncnc(Nc4ccc(OCc5cccc(F)c5)c(Cl)c4)c3c2)o1)c1ccccc1 | 4.61%
COc1cccc(-n2ncc3c(N/N=C/c4ccc(F)cc4)ncnc32)c1 | 3.31%
NC(=O)c1sc(-n2cnc3ccc(C(F)(F)F)cc32)cc1OCc1ccccc1Br | 3.44%
NS(=O)(=O)c1ccc(N/N=C2\C(=O)Nc3ccc4ncccc4c32)cc1 | 5.63%
c1ccc(-c2nc3n(c2-c2ccc4c(c2)OCO4)CCC3)nc1 | 0.83%
CCNC(=O)O[C@H]1CN[C@H](C#Cc2cc3ncnc(Nc4ccc(OCc5cccc(F)c5)c(Cl)c4)c3s2)C1 | 2.93%
COc1ccc(-c2cc(-c3c[nH]nc3-c3ccccn3)ccn2)cc1 | 3.33%
Nc1nc(-c2cccc(Cl)c2)c(-c2ccc3ncccc3n2)s1 | 7.29%

Structure (SMILES) | inhibition
Clc1ccc(-c2nn3ncccc3c2-c2ccnc(Nc3ccccc3)n2)cc1 | 0.84%
CCN1CCC(CC(=O)Nc2n[nH]c3nnc(-c4cccc(F)c4F)cc23)CC1 | 2.14%
CN1CCC(n2cnc(-c3ccc(F)cc3)c2-c2ccnc(N)n2)CC1 | 2.05%
CNC(=O)c1cncc(/C=C/c2ccccc2Cl)c1 | 0.22%
CC(C)COC(=O)c1ccc2c(c1)/C(=C/Nc1ccc(S(N)(=O)=O)cc1)C(=O)N2 | 11.4%
CCN(CC)S(=O)(=O)c1ccc(OC)c(Nc2ncc(-c3ccccc3)o2)c1 | 0.3%
COc1ccc(-c2oc3ncnc(N)c3c2-c2ccc(NC(=O)Nc3cc(C(F)(F)F)ccc3F)cc2)cc1 | 4.93%
COc1ccc(CNC(=O)c2ccc(-c3cc(-c4nnc(C)o4)ccc3C)cc2)cc1 | 3.31%
CC(C)(CO)CNC(=O)c1ccc2c(c1)/C(=N/Nc1ccc(S(N)(=O)=O)cc1)C(=O)N2 | 0.17%
Cc1cccc2c1NC(=O)/C2=N\Nc1ccc(S(N)(=O)=O)cc1 | 1.83%
Cc1ccc2c(-c3ccnc(Nc4ccccc4)n3)c(-c3ccc(F)cc3)nn2n1 | 2.68%
CNC(=O)c1cccc(C#Cc2cncnc2Nc2ccc(OCc3cccc(F)c3)c(Cl)c2)c1 | 1.65%
c1cc(-c2cnn3nc(N4CCOCC4)ccc23)nc(NC2CC2)n1 | 2.66%
FC(F)(F)c1cccc(-c2nn3ncccc3c2-c2ccnc(Nc3ccc4c(c3)OCCO4)n2)c1 | 2.75%
CC1=C(C(=O)Nc2cc(Cl)c3[nH]ncc3c2)C(c2ccc(C(F)(F)F)cc2)CC(=O)N1 (stereo not drawn) | 3.52%
COc1cc(N2CCN(C(C)C)CC2)ccc1Nc1nc(Nc2ccc(F)cc2C(N)=O)c2cc[nH]c2n1 | 82.8%
O=C(Nc1n[nH]c2cc(-c3ccc(F)cc3)ccc12)C1CC1 | 3.31%

What follows are compounds tested against T1, Testis-specific serine/threonine-protein kinase 1 (Homo sapiens). Details: at 1 µM.

Structure (SMILES) | inhibition
COc1cc(/C=N/Nc2ncnc3[nH]ncc23)ccc1O | 11.6%
COc1cc(Nc2nccc(Nc3ccc4c(C)n[nH]c4c3)n2)cc(OC)c1OC | 12.6%
COc1cc2c(cc1Nc1nc(Nc3ccsc3C(N)=O)c3cc[nH]c3n1)N(C(=O)CN(C)C)CCC2(C)C | 96.3%
CCn1c(-c2nonc2N)nc2c(C#CC(C)(C)O)nc(OC[C@H](N)c3ccccc3)cc21 | 44.1%
COC(=O)Nc1nc2ccc(S(=O)(=O)c3ccc(NC(=O)Nc4cc(C(F)(F)F)ccc4F)cc3)cc2[nH]1 | 0.57%
N#Cc1c(NC(=O)c2ccc(F)cc2)sc2c1CCCC2 | 0.89%
CCn1c(-c2nonc2N)nc2c(C#CC(C)(C)O)ncc(OC3CCNCC3)c21 | 71.4%
CCn1c(-c2nonc2N)nc2cnc(Oc3cccc(NC(=O)c4ccc(N(C)C)cc4)c3)cc21 | 52.2%
Fc1cccc(COc2ccc(Nc3ncnc4sc(-c5ccco5)cc34)cc2Cl)c1 | 3.11%
O=S(=O)(CCNCc1ccc(-c2ccc3ncnc(Nc4ccc(OCc5cccc(F)c5)c(Cl)c4)c3c2)o1)c1ccccc1 | 5.43%
COc1cccc(-n2ncc3c(N/N=C/c4ccc(F)cc4)ncnc32)c1 | 5.3%
NC(=O)c1sc(-n2cnc3ccc(C(F)(F)F)cc32)cc1OCc1ccccc1Br | 3.86%
NS(=O)(=O)c1ccc(N/N=C2\C(=O)Nc3ccc4ncccc4c32)cc1 | 34.9%
c1ccc(-c2nc3n(c2-c2ccc4c(c2)OCO4)CCC3)nc1 | -0.01%
CCNC(=O)O[C@H]1CN[C@H](C#Cc2cc3ncnc(Nc4ccc(OCc5cccc(F)c5)c(Cl)c4)c3s2)C1 | -2.91%
COc1ccc(-c2cc(-c3c[nH]nc3-c3ccccn3)ccn2)cc1 | 5.54%
Nc1nc(-c2cccc(Cl)c2)c(-c2ccc3ncccc3n2)s1 | 12.9%

Structure (SMILES) | inhibition
Clc1ccc(-c2nn3ncccc3c2-c2ccnc(Nc3ccccc3)n2)cc1 | 0.18%
CCN1CCC(CC(=O)Nc2n[nH]c3nnc(-c4cccc(F)c4F)cc23)CC1 | 1.72%
CN1CCC(n2cnc(-c3ccc(F)cc3)c2-c2ccnc(N)n2)CC1 | 3.07%
CNC(=O)c1cncc(/C=C/c2ccccc2Cl)c1 | 1.52%
CC(C)COC(=O)c1ccc2c(c1)/C(=C/Nc1ccc(S(N)(=O)=O)cc1)C(=O)N2 | 50.2%
CCN(CC)S(=O)(=O)c1ccc(OC)c(Nc2ncc(-c3ccccc3)o2)c1 | -0.98%
COc1ccc(-c2oc3ncnc(N)c3c2-c2ccc(NC(=O)Nc3cc(C(F)(F)F)ccc3F)cc2)cc1 | 5.3%
COc1ccc(CNC(=O)c2ccc(-c3cc(-c4nnc(C)o4)ccc3C)cc2)cc1 | 6.39%
CC(C)(CO)CNC(=O)c1ccc2c(c1)/C(=N/Nc1ccc(S(N)(=O)=O)cc1)C(=O)N2 | 11%
Cc1cccc2c1NC(=O)/C2=N\Nc1ccc(S(N)(=O)=O)cc1 | 3.05%
Cc1ccc2c(-c3ccnc(Nc4ccccc4)n3)c(-c3ccc(F)cc3)nn2n1 | 0.03%
CNC(=O)c1cccc(C#Cc2cncnc2Nc2ccc(OCc3cccc(F)c3)c(Cl)c2)c1 | 1.56%
c1cc(-c2cnn3nc(N4CCOCC4)ccc23)nc(NC2CC2)n1 | 5.12%
FC(F)(F)c1cccc(-c2nn3ncccc3c2-c2ccnc(Nc3ccc4c(c3)OCCO4)n2)c1 | 1.2%
CC1=C(C(=O)Nc2cc(Cl)c3[nH]ncc3c2)C(c2ccc(C(F)(F)F)cc2)CC(=O)N1 (stereo not drawn) | 3.9%
COc1cc(N2CCN(C(C)C)CC2)ccc1Nc1nc(Nc2ccc(F)cc2C(N)=O)c2cc[nH]c2n1 | 95.4%
O=C(Nc1n[nH]c2cc(-c3ccc(F)cc3)ccc12)C1CC1 | 2.06%
